Source: PubChem BioAssay AID1030 (National Center for Advancing Translational Sciences (NCATS), 2008)
“And” between values parts separate entries of the source, which are not always exact repeats. Equal values may be shown once. Hit rate of the full screen: of about 220,000 compounds, about 16,000 (7.3%) were called active. About 25% were inconclusive and are not listed. Calls follow the shape of the dose curve; as a rule, active = well fitted inhibition curve with a large enough effect (not every such curve was filed as active); inconclusive = small, poorly fitted or top-dose-only effect, or another doubt; inactive = no such curve, though single readings can be large or run the other way. The entries come from a sample that favours actives as a whole. More than one record can exist for a structure, and the calls need not agree.

Molecular target: Aldehyde dehydrogenase 1A1 (Homo sapiens) (UniProt P00352)
Assay: qHTS Assay for Inhibitors of Aldehyde Dehydrogenase 1 (ALDH1A1);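 as to activity, negative = inhibition: plate controls were no enzyme wells and a reference inhibitor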
Details: Purified ALDH1A1, NADH fluorescence, propionaldehyde substrate; series mostly up to 75.3 µM; activity, negative = inhibition: at the top concentration
Potency is read from the fitted curve at half-maximal effect.

Chain of Aldehyde dehydrogenase 1A1 (Homo sapiens) (P00352 whole entry, looked up): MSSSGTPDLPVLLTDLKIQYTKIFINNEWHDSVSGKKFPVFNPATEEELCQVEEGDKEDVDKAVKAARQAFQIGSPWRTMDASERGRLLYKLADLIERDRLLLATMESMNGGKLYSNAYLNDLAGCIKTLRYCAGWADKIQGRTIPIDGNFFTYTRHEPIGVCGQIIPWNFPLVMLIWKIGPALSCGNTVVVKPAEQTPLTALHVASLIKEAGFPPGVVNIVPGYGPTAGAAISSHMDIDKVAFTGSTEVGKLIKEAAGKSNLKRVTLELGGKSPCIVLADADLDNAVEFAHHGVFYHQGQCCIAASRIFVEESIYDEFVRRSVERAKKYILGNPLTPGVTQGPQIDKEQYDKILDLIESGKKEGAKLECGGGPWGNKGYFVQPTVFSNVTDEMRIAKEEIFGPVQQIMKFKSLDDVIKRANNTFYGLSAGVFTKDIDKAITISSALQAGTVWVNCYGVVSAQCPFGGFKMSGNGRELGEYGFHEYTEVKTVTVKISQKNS

SMILES	activity, negative = inhibition	Potency
CCC(C)C(=O)O[C@@H]1C[C@@]2(C)C(c3ccoc3)OC(=O)CC23OC2(C)O[C@@]14[C@@]1(C)C(CC(=O)OC)C5(C)CC1(O)C(O)(C5OC(=O)C1(C)OC1C)C(OC(C)=O)[C@@]34O2 (some centres not stated)	2.69% (inactive)	–
Cc1cc(-c2ccc(N)c(C)c2)ccc1N	–	28.2 µM (active)
Cc1cccc(-n2c(O)c(/C=N/N3CCOCC3)c(=O)[nH]c2=S)c1	0.025% (inactive)	–
O=c1oc2ccccc2c(O)c1C(c1ccccc1O)c1c(O)c2ccccc2oc1=O	10.4% (inactive)	–
N#CCCCl	–	inactive
O=c1[nH]c(=O)n(-c2ccccc2)c(O)c1C=NC12CN3CN(CN(C3)C1)C2	4.54% (inactive)	–
CC(C)(c1ccc(OC[C@@H]2CO2)cc1)c1ccc(OC[C@H]2CO2)cc1	-3.47% (inactive)	–
C[C@@]12CC[C@H]3[C@@H](CC[C@]4(O)C[C@H](O)CC[C@@]34C=O)[C@]1(O)CC[C@@H]2C1=CC(=O)OC1	5.61% [at 20.9 µM] (inactive)	–
O=C(CCN1CCCCC1)NCC(=O)Nc1ccc(Br)cc1C(=O)c1ccccc1	1.09% (inactive)	–
O=C1N=c2ccccc2=C/C1=C\c1c(O)[nH]c(=S)[nH]c1=O	–	2.51 µM (active)
Cc1ccc(NN=C2C(=O)OC(C)(C)OC2=O)c(C)c1	–	10 µM (active)
COP(=O)(OC)C(NC(=O)c1ccc(C)cc1)C(Cl)(Cl)Cl (configuration not stated)	1.19% (inactive)	–
COc1ccc(C(=O)CC2C(=O)N(C)C(=O)N(C)C2=O)cc1	–	17.8 µM (active)
O=C(COC(=O)Cc1ccccc1)Nc1ccc(F)cc1	8.73% (inactive)	–
Cc1cccc(N2C(=O)NC(=O)/C(=C\c3cnn(-c4ccccc4)c3)C2=O)c1	–	7.08 µM (active)
NC[C@H](O)c1ccc(O)cc1	-2.77% [at 20.9 µM] (inactive)	–
O=c1c2ccccc2nc(-c2ccc(Cl)cc2Cl)n1-c1ccncc1	-6.03% (inactive)	–
COc1ccccc1N=Nc1c(O)[nH]c(=S)[nH]c1=O	-12% (inactive)	–
BrC1C(Br)C(Br)C(Br)C(Br)C1Br (configuration not stated)	–	20 µM (active)
Cc1ncsc1CCCl	-8% (inactive)	–
O=C(O)CCn1cc(C=C2C(=O)NC(=S)NC2=O)c(-c2cccc(Br)c2)n1	–	10 µM (active)
CC(Cc1cccs1)NCc1ccc(Cl)cc1 (configuration not stated)	9.87% (inactive)	–
CCCCCCN=C(CC)c1c(O)n(CCCC)c(=O)[nH]c1=O	-12.5% (inactive)	–
N#CC(C#N)=Cc1cc(O)c(O)c([N+](=O)[O-])c1	–	inactive and 20 µM (active)
CN1C2CC3CC1C(O3)C2O (configuration not stated)	-0.978% (inactive)	–
CCCCC(=O)N/N=C/c1c(O)n(CC)c(=S)n(CC)c1=O	-14.7% (inactive)	–

SMILES	activity, negative = inhibition	Potency
O=C(CN1CCCCC1)Nc1ccc(Br)cc1C(=O)c1ccccc1Cl	-1.86% (inactive)	–
CC[C@H]1CN2CCc3cc(OC)c(OC)cc3[C@@H]2C[C@@H]1C[C@H]1NCCc2cc(OC)c(OC)cc21	–	inactive
COc1cc2c(cc1OC)[C@@H]1C(=O)c3ccc(O)c(CC=C(C)C)c3OC1CO2 (some centres not stated)	9.01% (inactive)	–
Cc1ccccc1N1C(=O)NC(=O)/C(=C\c2cc(C)n(C)c2C)C1=O	-4.17% (inactive)	–
CC(C)CCC1(CCN)C(=O)NC(=O)NC1=O	0.154% [at 13.5 µM] (inactive)	–
CN(C)C1C(=O)C(C(N)=O)=C(O)[C@@]2(O)C(=O)C3=C(O)c4c(O)cccc4[C@@](C)(O)C3C[C@@H]12 (some centres not stated)	-12.3% (inactive)	–
CC(=O)NC(=O)NC(C)Cc1ccccc1 (configuration not stated)	4.95% (inactive)	–
CCOC(=O)C1CN(C)CCC1=O (configuration not stated)	3.02% (inactive)	–
CCN1CCN(C(=O)Cc2coc3cc(C)cc(C)c23)CC1	3.22% (inactive)	–
c1ccc2sc(SNC3CCCCC3)nc2c1	–	0.794 µM (active)
OC1/C(=C/c2ccc(C(F)(F)F)cc2)N2CCC1CC2 (configuration not stated)	5.45% (inactive)	–
CCC1(c2ccccc2)C(=O)NC(=O)N(C)C1=O (configuration not stated)	-2.03% (inactive)	–
CC[N+](CC)(CC)CCCCCCCCCC[N+](CC)(CC)CC	0.542% (inactive)	–
CCc1cccc2c(C#N)cn(CC(=O)N3CCOCC3)c12	0.358% (inactive)	–
Cc1cccc2c3c(ccc12)C1=C(C(=O)C3=O)C(C)CO1 (configuration not stated)	–	17.8 µM (active)
CC(C)c1ccc(O)c(CN2CCN(c3ccccc3)CC2)c1	–	2 µM (active)
CC[N+]1(C)CCCC(OC(=O)C(O)(c2ccccc2)c2ccccc2)C1 (configuration not stated)	–	inactive
O=C(c1cc(S(=O)(=O)N2CCOCC2)ccc1F)N1CCC2(CC1)OCCO2	-0.0979% (inactive)	–
c1ccc2c(c1)[I+]c1ccccc1-2	-5.77% (inactive)	–
Cn1c(O)c(C=NCCCC(=O)O)c(=O)n(C)c1=O	-4.25% (inactive)	–
CC(C)N(CC#CCC1(O)c2ccccc2-c2ccccc21)C(C)C	3.69% (inactive)	–
c1ccc(C2NCc3ccccc3-n3cccc32)cc1 (configuration not stated)	-2.04% (inactive)	–
C[N+]1(C)CCOC(O)(c2ccc(-c3ccc(C4(O)C[N+](C)(C)CCO4)cc3)cc2)C1 (configuration not stated)	–	inactive and 14.1 µM (active)
CN[C@@H]1C[C@H]2O[C@@](C)([C@@H]1OC)n1c3ccccc3c3c4c(c5c6ccccc6n2c5c31)C(=O)NC4	-5.83% [at 13.5 µM] (inactive)	–
CC1(C)C(c2ccccc2)=NC(c2cccnc2)=[N+]1[O-]	4.87% (inactive)	–
CCOC(=O)c1ncn2c1[C@@H]1CCCN1C(=O)c1cc(OC)ccc1-2	-5.12% (inactive)	–
